Tau ThT inhib: inhibitors of human tau fibril formation, thioflavin T binding | P10636 | recombinant tau K18 P301L, heparin-induced fibrillization, ThT fluorescence | Potency, µM (series often up to 57.4 µM), for the others: at the highest dose activity, negative = inhibition, actives largely listed as inhibitors | 270,000 compounds, 2.1% hits | AID 1460; also: potency is read from the fitted curve at half-maximal effect; % is scaled to controls: 0 for no effect and ±100 for the full control effect; nearly all actives have a fitted effect of over 55% in size
Target sequence (P10636 561-689 P618L limits assumed): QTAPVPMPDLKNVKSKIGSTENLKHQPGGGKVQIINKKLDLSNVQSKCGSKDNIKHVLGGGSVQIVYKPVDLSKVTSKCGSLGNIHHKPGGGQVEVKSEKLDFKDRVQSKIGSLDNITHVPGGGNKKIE
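ThT emission at 510 nm, taken 1 hr after adding 30 uM dye, quantifies aggregates formed when 20 uM heparin acts on human tau K18 P301L for 6 hr at 37 C.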
JMJD2E inh: inhibitors of human JMJD2E histone demethylase; Potency, µM (doses to about 57.1 µM), without a hit: top-dose activity change, negative = inhibition, usual class: inhibitors; AID 2147; 230,000 compounds, 1.6% hits; JMJD2E catalytic domain, FDH-coupled NADH fluorescence (FDH is formaldehyde dehydrogenase); B2RXH2; active = well fitted inhibition curve with a large enough effect, not every such curve was filed as active; inconclusive = small, poorly fitted or top-dose-only effect, or another doubt; inactive = no such curve, though single readings can be large or run the other way;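 also: potency is read from the fitted curve at half-maximal effect; 0% = wells with enzyme and -100% = buffer wells without enzyme; nearly all actives have a fitted effect of over 50% in size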
Tau fibril FP: tau fibrillization inhibition (FP). P10636. K18 P301L tau heparin fibrillization, Alexa594 FP, 6 h. Potency, µM (titrated, usually from 57.7 µM), inactives show at the highest dose activity, negative = inhibition, actives largely listed as inhibitors. 280,000 compounds, 0.39% hits. AID 1468; also: potency is read from the fitted curve at half-maximal effect; % is scaled to controls: 0 for no effect and ±100 for the full control effect; nearly all actives have a fitted effect of over 55% in size
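Human tau K18 […] P301L fragment, 15 uM unlabeled plus 0.24 uM Alexa 594-labeled tau (final), with compound and 20 uM heparin in 100 mM sodium acetate pH 7; 6 hr at 37 C, then Alexa 594 FP read.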
Lamin A splicing: modulators of lamin A splicing; HeLa LMNA splicing GFP/RFP minigene ratio, 48 h; Potency, µM (doses to about 46.1 µM), inactives show at the highest dose ratio change, negative = inhibition, actives largely listed as inhibitors; 200,000 compounds, 0.01% hits; active = well fitted inhibition curve with a large enough effect in the signal ratio, with a control signal flat, not every such curve was filed as active; inconclusive = small, poorly fitted or top-dose-only effect, or effect the other way, or a change in a side signal; the % refers to the signal ratio; also: potency is read from the fitted curve at half-maximal effect; % is scaled to controls: 0 for no effect and ±100 for the full control effect
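S3 HeLa stable clones carrying a lamin A-EGFP splicing minigene plus DsRed2 were seeded at 600 cells/well in Opti-MEM with 2% FBS, pin-dosed and incubated 48 h at 37°C. Acumen cytometry (488 nm) gave the GFP/RFP total-intensity ratio.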
CBFb RUNX1 block: CBF-beta/RUNX1 interaction disruption. AlphaScreen CBFb-His/RUNX1-biotin binding, biochemical. Potency, µM (doses to about 59.8 µM), for inactives: at the highest dose activity, negative = inhibition, hits mostly inhibitors. 230,000 tested, under 10 active. AID 1477; also: % of control where 0% means no effect
Target sequence (Q01196 whole entry, looked up): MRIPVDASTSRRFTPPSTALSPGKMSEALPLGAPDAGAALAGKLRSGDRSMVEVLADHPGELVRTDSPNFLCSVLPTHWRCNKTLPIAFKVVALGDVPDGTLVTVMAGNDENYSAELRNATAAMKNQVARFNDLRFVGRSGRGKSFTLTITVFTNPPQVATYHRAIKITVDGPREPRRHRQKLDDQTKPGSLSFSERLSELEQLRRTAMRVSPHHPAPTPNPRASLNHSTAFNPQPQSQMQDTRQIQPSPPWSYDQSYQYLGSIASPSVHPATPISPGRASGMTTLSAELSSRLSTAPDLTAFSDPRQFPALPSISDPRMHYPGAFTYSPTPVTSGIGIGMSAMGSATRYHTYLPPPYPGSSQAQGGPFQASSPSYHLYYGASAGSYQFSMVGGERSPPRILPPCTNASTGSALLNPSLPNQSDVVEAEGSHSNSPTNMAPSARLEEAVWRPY
Target sequence (Q13951 whole entry, looked up): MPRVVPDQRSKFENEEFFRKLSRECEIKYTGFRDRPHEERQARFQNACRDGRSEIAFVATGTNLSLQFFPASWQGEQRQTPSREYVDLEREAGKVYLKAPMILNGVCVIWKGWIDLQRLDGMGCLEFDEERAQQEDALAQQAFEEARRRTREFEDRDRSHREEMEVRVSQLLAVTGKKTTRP
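CBF-beta (His) and RUNX1 (biotin), 30 nM each; 20 min preassociation; + compound, 15 min; + beads 50 ng each (Ni, streptavidin), 90 min; RT; AlphaScreen read.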
Tau fluor counter: counter-screen for tau fibril formation inhibitors. 280,000 compounds, 0.93% hits. tau K18 P301L (four-repeat tau fragment) Alexa594 fluorescence, heparin fibrillization. Potency, µM (top dose mostly 57.7 µM), inactives show at the top dose activity change, negative = decrease; also: potency is read from the fitted curve at half-maximal effect; % is scaled to controls: 0 for no effect and ±100 for the full control effect; nearly all actives have a fitted effect of over 55% in size
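Human K18 P301L tau (15 uM unlabeled plus 0.24 uM Alexa 594-labeled, final) in 100 mM sodium acetate pH 7 was mixed with compound and 20 uM heparin and incubated 6 hr at 37 C.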
Numbers without * were called inactive; ? = inconclusive; nt = no result shown; ! = a repeat was not active; [ ] = dose if it differs, or a comment. Rows were chosen to be rich in hits. Some 3.2% of all compounds tested hit in one or more screens of this group. Unless noted, calls follow the shape of the dose curve; as a rule, active = well fitted curve in the direction sought with a large enough effect; inconclusive = small, poorly fitted or top-dose-only effect, or another doubt; inactive = no such curve, though single readings can be large; an effect the other way counts as inactive or inconclusive.

SMILES	Tau ThT inhib	JMJD2E inh	Tau fibril FP	Lamin A splicing	CBFb RUNX1 block	Tau fluor counter
C/C(=C\C(=O)c1ccc(F)cc1)Nc1ccc(N2CCOCC2)cc1	3.5µM*	?	10%	-18%	?	-20%
COc1ccccc1NC(=O)c1ccc(-c2nc(COc3ccc(C)cc3)c(C)o2)cc1	-9%	nt	-1%	nt	nt	-15%
CCc1ccc(S(=O)(=O)O)cc1	nt	nt	nt	nt	11%	nt
COc1cccc(Nc2nnc(SCc3nc4ccccc4s3)s2)c1	?	-2%	-13%	?	1%	14µM*[quencher]
COc1ccc(CCNC(=O)CCc2c(C)c3cc4c(C)coc4c(C)c3oc2=O)cc1OC	-11%	nt	-5%	nt	nt	1%
COc1cccc(/C=N/NC(=O)CNC(=O)C2COc3ccccc3O2)c1O (centres undefined)	-18%	18µM*	-8%	?	-12%	-19%
CCOc1ccc(N=Nc2c(=O)[nH]n3c(=O)cc(C)[nH]c23)cc1	3.5µM*	-11%	8%	12%	-22%	-13%
COc1ccc(-c2ccc(-c3cc(=O)oc4cc(C)cc(C)c34)cc2)cc1	?	nt	-7%[81.3 µM]	nt	0%[89.1 µM]	-14%[81.3 µM]
CCCOCc1cc(CN2CCN(c3cccc(Cl)c3)CC2)c(O)c2ncccc12	?	nt	?	nt	nt	-19%
CCOC(=O)c1cc[n+](CC(=O)c2ccc(F)cc2)cc1	-5%	32µM*	-5%	-3%	4%	-4%
COc1ccc(OC)c(/C=C2\S/C(=N/NC(=O)c3ccc4ccccc4c3)NC2=O)c1	8.9µM*	?	3%	-19%	26%	?
Cc1cc(C(=O)N/N=C/c2cccc([N+](=O)[O-])c2)c2ccccc2n1	?	-6%	-7%	-2%	3%	-8%
Cc1cccc2c1NC(=O)/C2=C\C(=O)c1cccs1	22µM*	1%	6%	?	-3%	-26%
CCOc1ccc(OCC)c(NC(=O)Nc2ccc3c(c2)N(C)C(=O)CS3)c1	-18%	-4%	5%	?	-19%	8.9µM*[quencher]
C=CCn1c(SCC(=O)NCc2ccccc2)nnc1-c1ccccc1O	-9%	-3%	-6%	0%	1%	-5%
CNc1nc(N/N=C/c2cc3c(cc2[N+](=O)[O-])OCO3)nc(Nc2ccccc2)n1	7.1µM*	2%	7%	nt	?	-30%
COC(=O)CCC(=O)OC1(C)C(=O)C=C2C=C(C3CC3)N(c3ccc(OC)cc3)C=C2C1=O (centres undefined)	?	?	-4%[11.6 µM]	0%[9.22 µM]	10%[13.1 µM]	-8%[11.6 µM]
O=C(N/N=C1/C[C@@H](O)[C@@H](O)[C@@H]2[C@H]3C(=O)N(c4ccc(F)cc4F)C(=O)[C@@H]3CC[C@H]12)OCc1ccccc1	-1%[11.5 µM]	nt	11%[11.6 µM]	nt	-14%[13.1 µM]	6%[11.6 µM]
CCOc1ccc(C2C(C(=O)OC)=C(C)NC3=C2C(=O)c2ccccc23)cc1OC (centres undefined)	?	nt	-5%	nt	nt	16µM*[quencher]
CC1=C(C(=O)Nc2ccc(Cl)cc2)C(c2ccc(C(F)(F)F)cc2)n2nnnc2N1 (centres undefined)	-6%	nt	22µM*	nt	nt	?
CCN(CC)S(=O)(=O)c1ccc(N=Nc2c(C)[nH]n(C(N)=S)c2=O)cc1	?	-3%	1%	-5%	14%	-17%
COc1ccc2c(c1)c(CC(=O)Nc1c(C)cccc1C)c(C)n2C(=O)c1ccc(Cl)cc1	5%	nt	-13%	nt	nt	-4%
CCOc1cc(C2Sc3ccccc3NC3=C2C(=O)c2ccccc23)ccc1O (centres undefined)	10µM*	nt	?	nt	nt	10µM*[quencher]
Cc1cccc(C)c1NC(=O)CSc1nnc(-c2ccco2)c(-c2ccco2)n1	25µM*	?	?	-2%[0.0737 µM]	nt	?
CC(C)C[C@@H](C=O)NC(=O)[C@H](CC(C)C)NC(=O)[C@H](CC(C)C)NC(=O)OCc1ccccc1	-6%	nt	0%	nt	20%	5%
SMILES	Tau ThT inhib	JMJD2E inh	Tau fibril FP	Lamin A splicing	CBFb RUNX1 block	Tau fluor counter
Cc1cc(C(=O)Nc2nc(-c3ccccn3)cs2)ccc1[N+](=O)[O-]	11µM*	?	6%	nt	nt	?
CCOC(=O)CSc1nnc(NC(=O)c2cc([N+](=O)[O-])cc([N+](=O)[O-])c2)s1	?	3%	0%	-4%	11%	-16%
CC(C)(C)c1nnc(N/N=C/c2cc(Br)ccc2O)n(N)c1=O	-18%	22µM*	12%	?	nt	?
Oc1ccc(/C=N/Nc2nc(N3CCCC3)nc(N3CCCC3)n2)cc1O	?	18µM*	8%	?	4%	?
Cc1cc(C)c(NC(=O)C2CCN(C(=O)N3CC(C)Oc4ccc(Cl)cc43)CC2)c(C)c1 (centres undefined)	-17%	nt	1%	2%[46 µM]	nt	-4%
COc1ccc(-n2nnnc2SCC(=O)Nc2ccccc2N2CCOCC2)cc1OC	10µM*	10%	-80%	?	4%	-17%
CN=C(Nc1cc(Cl)ccc1Cl)SC1CC(=O)N(c2ccc(C(=O)OC)cc2)C1=O (centres undefined)	7%	-3%	28µM*	?	9%	?
O=c1[nH][nH]c(-c2ccccc2O)c1C(C[N+](=O)[O-])c1ccc(Cl)cc1Cl (centres undefined)	-18%	-22%	0%	?	-15%	-30%
NC(N)=NCCC[C@@H](N)C(=O)NCC(=O)N[C@@H](CC(=O)O)C(=O)N[C@@H](Cc1c[nH]c2ccccc12)C(=O)O	nt	nt	nt	nt	8%	nt
COC(=O)CCCC1=CC2=C(c3ccccc3)C(=O)C(C)(OC(=O)C3CCCC3)C(=O)C2=CN1CC1CC1 (centres undefined)	?	11µM*!	3%[11.6 µM]	-17%[9.22 µM]	6%[13.1 µM]	-10%[11.6 µM]
CCCSC1=N/C(=C\c2ccsc2)C(=O)S1	-13%	-7%	-8%	-5%	-2%	-11%
CCOC(=O)c1sc2nc(-c3ccccc3)ccc2c1N	1%	?	12%	-6%	16%	-11%
S=C(Nc1ccc2c(c1)OCO2)Nc1ccc2c(c1)OCO2	25µM*	-19%	?	-17%	-3%	?
O=C1C=CC2=C3c4cc(O)c(O)cc4C[C@]3(O)COC2=C1	16µM*	13µM*	?	nt	?	?
Cc1ccc2oc(-c3ccc(NC(=O)CCC(=O)O)cc3)nc2c1	-7%	nt	-6%	nt	nt	-7%
C[C@@]12CCc3occc3[C@H]1CC[C@@]13C[C@@H](CC[C@H]12)[C@@](O)(CO)C3	nt	nt	nt	nt	7%	nt
COc1cccc(C2CC(=O)N3CN(c4ccccc4F)CSC3=C2C#N)c1 (centres undefined)	?	?	-8%	2%	-1%	-15%
CCc1ccccc1N1CSC2=C(C#N)C(c3cc(OC)c(OC)cc3OC)CC(=O)N2C1 (centres undefined)	28µM*	?	?	-2%	-3%	-26%
COc1cc(/C=N/NC(=O)c2cccc([N+](=O)[O-])c2)ccc1OCc1ccccc1	?	?	?	3%	-1%	11µM*[quencher]
COc1ccc(OC)c(C2CC(=O)N3CN(c4cccc(Cl)c4C)CSC3=C2C#N)c1 (centres undefined)	28µM*	?	32µM*	3%	-10%	?

Screens (PubChem BioAssay)
